Hit rate of the full screen: of about 5,500 compounds, about 2,000 (36%) were called active. About 18% were inconclusive and are not listed. The list shows a part of the results. A number with no mark means an inactive call. Rule as the data show it: active = normalized growth mostly below about 0.91 (no sharp cut-off); inconclusive = no clear call, values can overlap the other calls; inactive = mostly above about 0.92.
Experiment: chemical genetic growth profiling, strain panel (AID 1159580);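 also: tested at 20 µM; growth read once vehicle control cultures reached saturation at 30 °C; 1 = growth at the plate median or of vehicle wells; lower values mean less growth of the strain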
Settings: growth OD
[1] = S. cerevisiae deletion strains, locus YAL013W, strain DEP1, active compounds read low
[2] = S. cerevisiae deletion strains, locus YBR229C, strain ROT2, active compounds read low
[3] = S. cerevisiae deletion strains, locus YDL101C, strain DUN1, active compounds read low
[4] = S. cerevisiae deletion strains, locus YDL134C, strain PPH21, active compounds read low
[5] = S. cerevisiae deletion strains, locus YDR150W, strain NUM1, active compounds read low
[6] = S. cerevisiae deletion strains, locus YEL061C, strain CIN8, active compounds read low
[7] = S. cerevisiae deletion strains, locus YGR078C, strain PAC10, active compounds read low
[8] = S. cerevisiae deletion strains, locus YHR030C, strain SLT2, active compounds read low
[9] = S. cerevisiae deletion strains, locus YHR087W, strain rtc3, active compounds read low
[10] = S. cerevisiae deletion strains, locus YJR043C, strain POL32, active compounds read low
[11] = S. cerevisiae deletion strains, locus YJR075W, strain HOC1, active compounds read low
[12] = S. cerevisiae deletion strains, locus YLR039C, strain RIC1, active compounds read low
[13] = S. cerevisiae deletion strains, locus YLR058C, strain SHM2 (second series), active compounds read low
[14] = S. cerevisiae deletion strains, locus YLR085C, strain ARP6, active compounds read low
[15] = S. cerevisiae deletion strains, locus YLR262C, strain YPT6, active compounds read low
[16] = S. cerevisiae deletion strains, locus YML094W, strain GIM5, active compounds read low
[17] = S. cerevisiae deletion strains, locus YMR219W, strain ESC1, active compounds read low
[18] = S. cerevisiae deletion strains, locus YMR263W, strain SAP30, active compounds read low
[19] = S. cerevisiae deletion strains, locus YNL128W, strain TEP1, active compounds read low
[20] = S. cerevisiae deletion strains, locus YNL153C, strain GIM3, active compounds read low
[21] = S. cerevisiae deletion strains, locus YNL298W, strain CLA4 (second series), active compounds read low
[22] = S. cerevisiae deletion strains, locus YNL322C, strain KRE1, active compounds read low
[23] = S. cerevisiae deletion strains, locus YNR030W, strain Alg12, active compounds read low
[24] = S. cerevisiae deletion strains, locus YPL055C, strain LGE1, active compounds read low
[25] = S. cerevisiae deletion strains, locus YPL241C, strain CIN2, active compounds read low
[26] = S. cerevisiae deletion strains, locus YPR135W, strain CTF4, active compounds read low
[27] = S. cerevisiae deletion strains, locus YJL187C, strain SWE1, active compounds read low

Structure (SMILES): O=S(=O)(CCN1CCOCC1)c1ccc(Cl)cc1
- normalized growth [1]: 0.995
- normalized growth [2]: 0.982
- normalized growth [3]: 0.967
- normalized growth [4]: 0.993
- normalized growth [5]: 1.01
- normalized growth [6]: 0.993
- normalized growth [7]: 0.983
- normalized growth [8]: 1.06
- normalized growth [9]: 0.982
- normalized growth [10]: 1
- normalized growth [11]: 0.998
- normalized growth [12]: 1
- normalized growth [13]: 0.963
- normalized growth [14]: 0.974
- normalized growth [15]: 1.07
- normalized growth [16]: 0.982
- normalized growth [17]: 0.982
- normalized growth [18]: 0.99
- normalized growth [19]: 0.987
- normalized growth [20]: 1.01
- normalized growth [21]: 0.996
- normalized growth [22]: 0.985
- normalized growth [23]: 0.987
- normalized growth [24]: 0.982
- normalized growth [25]: 0.986
- normalized growth [26]: 1.15
- normalized growth (S. cerevisiae strains, strain wild type, active compounds read low): 0.976

Structure (SMILES): O=C(O/N=C\c1ccc2c(c1)OCO2)c1ccccc1Br
- normalized growth [1]: 0.907 (active)
- normalized growth [2]: 0.949
- normalized growth [3]: 0.961
- normalized growth [4]: 0.827 (active)
- normalized growth [5]: 0.872
- normalized growth [6]: 0.844 (active)
- normalized growth [7]: 0.927 (active)
- normalized growth [8]: 0.315 (active)
- normalized growth [9]: 0.928
- normalized growth [27]: 0.964
- normalized growth [10]: 0.926
- normalized growth [11]: 0.935
- normalized growth [12]: 0.491 (active)
- normalized growth [13]: 0.973
- normalized growth [14]: 0.465 (active)
- normalized growth [15]: 0.577 (active)
- normalized growth [16]: 0.815 (active)
- normalized growth [17]: 0.959
- normalized growth [18]: 0.892 (active)
- normalized growth [20]: 0.959
- normalized growth [21]: 0.826 (active)
- normalized growth [22]: 0.95
- normalized growth [23]: 0.857 (active)
- normalized growth [24]: 0.728 (active)
- normalized growth [25]: 0.834 (active)
- normalized growth [26]: 0.591 (active)

Structure (SMILES): O=C(O)c1ccc(N=Cc2ccc3c(c2)OCO3)cc1
- normalized growth [1]: 1
- normalized growth [2]: 0.991
- normalized growth [3]: 0.983
- normalized growth [5]: 0.879
- normalized growth [6]: 1.01
- normalized growth [7]: 0.994
- normalized growth [8]: 0.999
- normalized growth [9]: 1
- normalized growth [27]: 0.985
- normalized growth [10]: 0.997
- normalized growth [11]: 0.979
- normalized growth (S. cerevisiae deletion strains, locus YKL190W, strain CNB1, active compounds read low): 1
- normalized growth [12]: 0.991
- normalized growth [13]: 0.99
- normalized growth [14]: 1.05
- normalized growth [15]: 0.998
- normalized growth [16]: 1
- normalized growth [17]: 0.988
- normalized growth (S. cerevisiae deletion strains, locus YMR307W, strain GAS1, active compounds read low): 1.02
- normalized growth [19]: 1.04
- normalized growth [20]: 0.98
- normalized growth [21]: 1.04
- normalized growth [22]: 0.991
- normalized growth [23]: 1.01
- normalized growth (S. cerevisiae deletion strains, locus YOL006C, strain TOP1, active compounds read low): 1.04
- normalized growth [24]: 0.984
- normalized growth [25]: 0.992
- normalized growth [26]: 0.997
